# The list is not random: actives were taken first. Their share in the collection is about 21%.
# Pf growth 96h: P. falciparum growth inhibition at 96 hours. P. falciparum luciferase reporter growth, 96 h. Potency, µM (doses to about 28.7 µM), for inactives: at the top dose activity change, negative = inhibition, actives largely listed as inhibitors. 320,000 compounds, 6.9% hits. AID 504834; also: potency is read from the fitted curve at half-maximal effect; % is scaled to controls: 0 for no effect and ±100 for the full control effect
#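 Readout is luminescence from an integrated firefly luciferase in P. falciparum. Red cells, 2% hematocrit and 0.05% parasitemia final, were cultured with compound through two parasite generations (96 hours) at 37 C, 5% CO2.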
# Pf growth 48h: P. falciparum growth inhibition at 48 hours (one generation); P. falciparum luciferase growth in erythrocytes, 48 h; Potency, µM (top dose mostly 28.7 µM), for inactives: at the highest dose activity change, negative = inhibition, most hits filed as inhibitors; 310,000 compounds, 5.9% hits; also: potency is read from the fitted curve at half-maximal effect; % is scaled to controls: 0 for no effect and ±100 for the full control effect
#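 In quantitative HTS format, infected erythrocytes bearing luciferase-reporter parasites were treated for a single generation at 37 C. Luminescence after adding detection reagent served as the growth measure.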
# CHX counter: counter-screen hit for Shiga toxin inhibitors, cycloheximide; max response, %; AID 2314; cell reporter, cycloheximide protein synthesis inhibition counterscreen; 300,000 compounds, 12% hits; in the data active = max response mostly above about 13%, no sharp cut-off; inactive = mostly below about 14%; also: read at 38.3 µM for the half of the compounds with a filed dose; 0% is about no effect
# HCV inhibitor: inhibitors of hepatitis C virus infection; Huh7.5.1 HCVcc-Cre infection, luciferase reporter, 44 h; Potency, µM (highest dose often 41.8 µM), for the others: top-dose activity change, negative = inhibition, hits mostly inhibitors; 340,000 compounds, 3.4% hits; AID 651820; also: potency is read from the fitted curve at half-maximal effect; % is scaled to controls: 0 for no effect and ±100 for the full control effect
#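 After 44 h co-culture of compound, cells and HCVcc-Cre (~0.5 moi), substrate is added for 15 min at room temperature and luciferase measured over 15 sec. Cells were seeded at 1,000/well and pre-cultured 4 h.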
# Shiga inhibitor: inhibitors of Shiga toxin in Vero cells; Vero cells, Shiga toxin protein synthesis inhibition reporter; inhibition, % at 38.7 µM; 290,000 compounds, 9.2% hits; AID 2315; in the data active = inhibition mostly above about 28%, no sharp cut-off; inactive = mostly below about 43%; also: 0% is about no effect
# HCMV inh: blocks human cytomegalovirus replication; HFF cells, HCMV-luciferase reporter, 72 h; active compounds read low; activity change, negative = inhibition, % at 57.5 µM; 410,000 compounds, 4.5% hits; AID 1259415; in the data active = activity change below about -60%; inconclusive = no clear call, values can overlap the other calls; inactive = above about -39%; also: % is scaled to controls: 0 for no effect and ±100 for the full control effect
#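 Inhibition of viral replication was scored as loss of reporter luminescence in HFFs infected with HCMV-luciferase (MOI 1 PFU/cell) for 72 h; compounds tested at 2 doses, normalized to buffer and Salinomycin controls.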
# * hit, by the source's call; ? = inconclusive; nt = no result given; + = active, no number; [ ] = remark or other dose. Unless noted, calls follow the shape of the dose curve; as a rule, active = well fitted inhibition curve with a large enough effect; inconclusive = small, poorly fitted or top-dose-only effect, or another doubt; inactive = no such curve, though single readings can be large or run the other way.
SMILES,Pf growth 96h,Pf growth 48h,CHX counter,HCV inhibitor,Shiga inhibitor,HCMV inh
Cc1ccc(N2CC(NC(=O)Cc3cccs3)CC2=O)cc1C (stereo not given),nt,nt,nt,nt,nt,46
CCN1C(=O)N[C@@H](CCc2ccccc2)[C@H](C(C)=O)[C@H]1C,nt,nt,nt,24%,nt,-3
Cc1ccc(CN2C(=O)C(CC(C)C)Nc3ncnc(N4CCN(c5ccccc5)CC4)c32)cc1 (stereo not given),nt,nt,nt,?,nt,24
COc1ccc2c(c1)C(n1c(C)ccc1C)C(=O)N2Cc1ccc(Cl)nc1 (stereo not given),nt,nt,nt,nt,nt,-9
O=C(Nc1ccccc1)OCc1cc(-c2ccccc2Cl)on1,125%,24%,39*,?,69*,-1
COc1ccc(-c2sc3ccc(N4CCOCC4)cc3c2C#CCCO)cc1,nt,nt,nt,4µM*,nt,37
CCN1CCN(C(c2ccccn2)c2c(NC(=O)c3ccccc3)sc(C)c2C)CC1 (stereo not given),13µM*,?,-5,?,-16,-32
CCOc1cc2c(cc1OCC)-n1cccc1C(c1cc(C)c(OC)cc1C)NC2 (stereo not given),17%,6.6µM*,-2,?,-4,-32
Cc1ccccc1NS(=O)(=O)c1ccc(NC(=O)c2ccco2)cc1,3%,-7%,-3,-10%,22,11
O=C(O)c1cccc(NC(=O)c2cc(S(=O)(=O)N3CCOCC3)cs2)c1,0%,4%,1,26%,3,-32
O=C1NC2CCc3nc4ccccc4c(=O)n3C2=Nc2ccccc21 (stereo not given),12µM*,28%,-2,?,9,6
CCOc1nc(C)ccc1-c1noc(-c2ccco2)n1,21%,153%,32*,-11%,42,72
COC(=O)CSc1nnc(NC(=O)/C=C\c2ccc3c(c2)OCO3)s1,22%,26%,-3,6%,-3,-15
O=C(Nc1ccc(N2CCOCC2)c2nonc12)C1CCCC1,nt,-3%,18*,0%,37,0
COc1ccc(NC(=O)CC2C(=O)N(C)C(=S)N2Cc2ccco2)cc1 (stereo not given),294%,-7%,-2,-2%,-11,-27
Cc1ccc(CN(C(=O)CNC(=O)c2cccs2)C(C(=O)NCC2CCCO2)c2ccccc2)cc1 (stereo not given),?,?,3,6%,9,-26
CC(=Nc1ccc2c(c1)CCC2)c1c(O)n(C2CCCCC2)c(=O)[nH]c1=O,-7%[5.75 µM],4%,-1,11%,12,-15
CC(=O)N1CCN(C(=O)c2ccc(Cl)c(S(=O)(=O)N3CCc4ccccc43)c2)CC1,?,?,nt,4%,nt,0
CCC(=O)N1CCc2cc(Br)cc(S(=O)(=O)CCC(=O)Nc3ccccc3C)c21,nt,nt,nt,nt,nt,-2
COCCCn1c(SCC(=O)NC2CCCC2)nnc1-c1ccncc1,54%,15%,-4,-7%,-3,-13
COc1ccc(-c2csc(Nc3ccc(S(=O)(=O)Nc4cc(C)on4)cc3)n2)cc1C,?,?,-1,16%,-30,18
CC1(C(=O)O)CCCN1C(=O)c1ccccc1OC(F)(F)F (stereo not given),nt,nt,nt,nt,nt,14
C=CCC1(CC=C)CCCN1C(=O)C1CCC(=O)N(CCc2ccc(OC)cc2)C1 (stereo not given),?,?,53*,?,78*,2
CC1=NN(c2nc(-c3ccccc3)cs2)C(=O)C1N=Nc1ccccc1 (stereo not given),45%,11%,43*,-14%,53*,-9
CCOC(=O)Cn1c(=O)c2c(nc3n2CCN3c2ccc(CC)cc2)n(C)c1=O,nt,nt,nt,nt,nt,5
SMILES,Pf growth 96h,Pf growth 48h,CHX counter,HCV inhibitor,Shiga inhibitor,HCMV inh
CCN1C(=NCCCOC(C)C)N[C@@H](CCc2ccccc2)[C@H](C(=O)NCCCOC(C)C)[C@H]1C,4.7µM*,4.7µM*,-3,-8%,-6,-14
CC(Sc1ccccc1)C(=O)NN=C1CCCCCCC1 (stereo not given),10%,3%,7,20%,20,-1
CN1CCN(CC(=O)Nc2ccc(Oc3ccccc3)cc2)CC1,31%,?,6,?,-9,?
COc1ccccc1C(=O)NC(=O)COC(=O)c1nc2nc(C)cc(C)n2n1,11%,2%,nt,3%,nt,-20
O=S(=O)(c1ccc(-c2csc(Nc3ccc(Br)cc3)n2)cc1)N1CCCC1,?,?,-7,?,-5,-73*
O=C(NCc1ccccc1CN1CCCC1)C1CCN(S(=O)(=O)c2ccc(F)c(F)c2)CC1,?,-36%,nt,-10%,nt,-101*
O=C(N/N=C/c1ccc(Cl)cc1)C1CC12CCC2 (stereo not given),44%,122%,53*,-4%,133*,38
O=C(NCC(c1cccnc1)N1CCN(c2ccccc2)CC1)OCc1ccccc1 (stereo not given),19%,7.4µM*,5,-10%,-1,-20
N#CC(=Cc1cccs1)c1nc(-c2ccc(Cl)cc2)cs1,nt,nt,nt,nt,nt,-37
CCCS(=O)(=O)N1CCC(C(=O)NCc2ccccc2Cl)CC1,10µM*,24%,17*,16%,22,5
COc1cc2cc(C(=O)N3CCN(Cc4ccc5c(c4)OCO5)CC3)[nH]c2cc1OC,?,?,1,?,-12,-92*
CC1=NN(c2nc(-c3ccc(C)cc3)cs2)C(=O)C1N=Nc1ccc(C(N)=O)cc1 (stereo not given),-1%,5%,15*,2.8µM*,30,?
CC(C)c1cc(C(=O)Nc2ccc3c(c2)OCO3)no1,?,21%,30*,7%,55*,108
CC(C)(C)CC(=O)Nc1nnc(CCc2ccccc2)s1,228%,?,29*,19%,93,89
CCOC(=O)c1cc2c(=O)[nH]ccc2nc1C,1%,6%,7,25%,6,7
COc1ccc(C)cc1NC(=O)CN(c1ccccc1F)S(C)(=O)=O,54%,29%,-2,16%,3,107
O=C(CCC1CCCCC1)NC1=NCCS1,10µM*,71%,-4,28%,-1,3

# High-throughput results from PubChem.
